# Source: PubChem BioAssay AID1345085 (National Center for Advancing Translational Sciences (NCATS), 2018)
# Records with an inconclusive call do not appear. Calls of active or inactive are those of the source. The call rests on the fitted dose curve; in most records, active means well fitted cell-killing curve with a large enough effect; inconclusive means small, poorly fitted or top-dose-only effect, or effect the other way; inactive means no such curve, though single readings can be large or run the other way.
# System: CASKI
# Assay: Confirmatory qHTS for gynecologic anti-cancer compounds from libraries of approved drugs and bioactive compounds; further: nearly all actives have a fitted effect of over 55% in size
# Conditions: gynecologic cancer cell panel viability, ATPlite luminescence, 48 h; series mostly up to 57.6 µM; activity change, negative = viability loss: at the top concentration
# How it was run: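 1,000 cells/well; 16 h pre-incubation 37 C, 5% CO2; pin-transferred cpd in DMSO, 11 conc (1:3), 57.5 uM–0.977 nM; 48 h; ATPlite, 15 min RT; luminescence → IC50.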
# On the % scale 0 is the no-effect control and ±100 the full control effect; potency means the concentration at half of the fitted maximal effect.
SMILES,Potency,"activity change, negative = viability loss"
CCS(=O)(=O)c1cccc(-c2cc(C(=O)NC3CCN(C)CC3)c(C)c3[nH]c4ncc(C)cc4c23)c1,4.76 µM (active),
Cn1c(=O)c(-c2c(Cl)cccc2Cl)cc2cnc(Nc3cccc(C(=O)O)c3)nc21,3.06 µM (active),
O=C1Cc2cc(CCN3CCN(c4nsc5ccccc45)CC3)c(Cl)cc2N1,,1.02% (inactive)
Cn1cnc([N+](=O)[O-])c1Sc1ncnc2nc[nH]c12,6.85 µM (active),
CC[C@@]1(O)C(=O)OCc2c1cc1n(c2=O)Cc2cc3cc(O)ccc3nc2-1,0.243 µM (active),
CCCCc1oc2ccc(NS(C)(=O)=O)cc2c1C(=O)c1ccc(OCCCN(CCCC)CCCC)cc1,27.3 µM (active),
CN(C)C/C=C/C(=O)Nc1cc2c(Nc3ccc(F)c(Cl)c3)ncnc2cc1OC1CCOC1 (stereo not drawn),21.7 µM (active),
CC(C)CC(=O)Nc1n[nH]c2c1CN(C(=O)C1CCN(C)CC1)C2(C)C,3.43 µM (active),
CCOC(=O)C1=C(C)NC2=C(C(=O)CC(C)(C)C2)C1c1ccc(-c2ccccc2)cc1 (stereo not drawn),,-23.5% (inactive)
O=C1N(c2ccccc2)c2ccccc2C1(Cc1ccncc1)Cc1ccncc1,,8.36% (inactive)
Nc1nc(Cl)nc2c1ncn2C1OC(CO)C(O)C1F (stereo not drawn),1.22 µM (active),
CCS(=O)(=O)N1CCN(c2ccc(Nc3ncc(C(N)=O)c(NC4CC4)n3)cc2)CC1,10.9 µM (active),
CCOc1cc2ncc(C#N)c(Nc3ccc(F)c(Cl)c3)c2cc1NC(=O)/C=C/CN(C)C,8.63 µM (active),
COc1ccccc1N1CCN(CC(O)COc2cccc3ccccc23)CC1 (stereo not drawn),,-4.81% (inactive)
COc1ccc2cc3[n+](cc2c1OC)CCc1cc2c(cc1-3)OCO2,10.9 µM (active),
CNC(=O)c1nn(C)c2c1C(C)(C)Cc1cnc(Nc3ccc(N4CCN(C)CC4)cc3)nc1-2,10.9 µM (active),
O=C(/C=C/c1cccc(S(=O)(=O)Nc2ccccc2)c1)NO,4.73 µM (active),

SMILES,Potency,"activity change, negative = viability loss"
CNC(=O)c1ccccc1Sc1ccc2c(/C=C/c3ccccn3)n[nH]c2c1,13.7 µM (active),
O=C(Nc1cccnc1)N1CCC(Cc2cccc(Oc3ccc(C(F)(F)F)cn3)c2)CC1,12.2 µM (active),
Cc1cc(Nc2cc(N3CCN(C)CC3)nc(Sc3ccc(NC(=O)C4CC4)cc3)n2)n[nH]1,,-30.6% (inactive)
COC(C)(C)CCn1nc(Nc2c(C)cccc2C)c2cnc(Nc3ccc(OCCN4CCCC4)c(F)c3)nc21,3.43 µM (active),
CN(C)/N=N/c1nc[nH]c1C(N)=O,,-20.5% (inactive)
C[C@]12CCC(=O)C=C1CC[C@@H]1[C@@H]2[C@@H](O)C[C@@]2(C)[C@H]1CC[C@]2(O)C(=O)CO,,21.2% (inactive)
CCN1C[C@H](C)n2c(c(O)c3c(=O)n(Cc4ccc(F)c(Cl)c4)nc(C(=O)NC)c32)C1=O,,13.6% (inactive)
O=C(NOCC1CC1)c1ccc(F)c(F)c1Nc1ccc(I)cc1Cl,21.7 µM (active),
NCCOc1cc(C(=O)Nc2cc(OCCN)c3ccccc3n2)nc(C(=O)Nc2cc(OCCN)c3ccccc3n2)c1,30.6 µM (active),
Cn1cc(-c2ccc3ncc(Cc4ccc5ncccc5c4)n3n2)cn1,,11.8% (inactive)
COc1cccc2c1C(=O)c1c(O)c3c(c(O)c1C2=O)C[C@@](O)(C(=O)CO)C[C@@H]3O[C@H]1C[C@H](N)[C@H](O[C@@H]2CCCCO2)[C@H](C)O1,17.2 µM (active),
CCC1C(=O)N(C)c2cnc(Nc3ccc(C(=O)NC4CCN(C)CC4)cc3OC)nc2N1C1CCCC1 (stereo not drawn),6.85 µM (active),
CCCc1nn(C)c2c(=O)[nH]c(-c3cc(S(=O)(=O)N4CCN(C)CC4)ccc3OCC)nc12,,20.6% (inactive)
CC(C)n1nc(-c2cc3cc(O)ccc3[nH]2)c2c(N)ncnc21,8.63 µM (active),
Cc1ccc(NC(=O)c2ccc(CN3CCN(C)CC3)cc2)cc1Nc1nccc(-c2cccnc2)n1,,-19.5% (inactive)
CN1CCN(c2ccc(OC(F)(F)F)c(Nc3ncc4c(n3)-c3c(c(C(N)=O)nn3CCO)CC4)c2)CC1,,-21.7% (inactive)
